Experimental findings from PubChem BioAssay AID652257 (The Scripps Research Institute Molecular Screening Center, 2013) are described below.

Out of some 370,000 compounds screened, about 4,800 (1.3%) were called active. What follows is part of a selection rich in actives, with near analogues and random picks from the rest. Values without a mark were called inactive.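 Rule for the calls: active = inhibition above about 21% made by adding two undisclosed values (limit read from the data); inactive = the rest.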

The target of the experiment is Protein arginine N-methyltransferase 1 (Homo sapiens) (UniProt Q99873). As to the kind of experiment: PRMT1 methyltransferase inhibitors, primary screen, biochemical, fluorescence polarization (AID 652257). Conditions: recombinant PRMT1, activity-based probe fluorescence polarization; at 2.79 µM; hits give high values.
Protein arginine N-methyltransferase 1 (Homo sapiens), sequence (Q99873 whole entry, looked up): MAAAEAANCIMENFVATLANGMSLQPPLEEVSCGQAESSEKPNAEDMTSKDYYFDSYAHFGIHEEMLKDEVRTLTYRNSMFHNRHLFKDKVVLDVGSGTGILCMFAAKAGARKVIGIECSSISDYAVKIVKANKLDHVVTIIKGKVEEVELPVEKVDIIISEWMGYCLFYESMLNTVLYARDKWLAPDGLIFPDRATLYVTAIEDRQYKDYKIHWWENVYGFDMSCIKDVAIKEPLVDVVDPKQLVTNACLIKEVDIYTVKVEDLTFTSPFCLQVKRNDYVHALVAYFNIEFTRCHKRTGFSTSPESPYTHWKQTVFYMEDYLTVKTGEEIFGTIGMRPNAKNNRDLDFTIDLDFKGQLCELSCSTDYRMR
As for `CCc1ccc(NC2Nc3cc(C)nn3S2)cc1` (stereo unspecified), the inhibition is 30.6% (active).
With `O=C(CSc1nc2ccccc2n1Cc1ccccc1Cl)N/N=C\c1c[nH]c2ccccc12`, the inhibition was -0.85%.
With `Cc1ccc(NC(=O)CCC(=O)c2ccc(Br)cc2)cc1`, the inhibition was -1.58%.
For the molecule `COc1cc(C2C(C(=O)c3ccco3)=C(O)C(=O)N2c2cc(C)on2)ccc1OCc1ccccc1` (stereo unspecified), the inhibition was 4.72%.
As for `CN(CCO)c1cccc2c1S(=O)(=O)N(Cc1cn(Cc3ccc(C(F)(F)F)cc3)nn1)Cc1ccccc1O2`, the inhibition is 4.68%.
In the case of `Cc1ccc2nc(SCc3nnc(-c4ccccc4[N+](=O)[O-])o3)c(C#N)cc2c1`, the inhibition is -0.9%.
As to `Cc1ccc(-n2c(COc3ccccc3)nnc2SCC(=O)Nc2ccc3c(c2)OCCO3)cc1`, the inhibition is 1.77%.
With `C=CCN1C(=O)[C@@H](CC(=O)NCCCOCCCC)[C@]2(C(=O)OCC)CCCCC/C=C/12`, the inhibition was 2.37%.
For the molecule `CSc1sc(C(=O)NC(=O)NCc2cccnc2)c(C)c1-c1ccon1`, the inhibition is 1.09%.
On to `CCN(CC)C(=O)CSc1nnc(CNc2ccc(F)cc2)n1Cc1ccco1`, for which the inhibition was 10.1%.
Then `COC1=CC(=O)OC(c2ccc(OC)cc2)C1` (stereo unspecified), with -1.99%; and `Cc1cccc(C)c1NC(=O)C(c1ccc(C(F)(F)F)cc1)n1c(=O)c(-c2ccco2)nc2ccccc21` (stereo unspecified), with 23.1% (active); and `O=C(NCCN1C(=O)S/C(=C\c2cccnc2)C1=O)c1ccc(S(=O)(=O)N2CCCC2)cc1`, with 4.69%.
Regarding `CN(C(=O)c1cccc([N+](=O)[O-])c1)c1ccccc1C(=O)NCc1ccccc1`, the inhibition was 0.8%.
`CCc1ccccc1N1C(=O)C2C3CC(=O)C(c4ccccc43)C2C1=O` (stereo unspecified): the inhibition was -4.03%.
Then `Cc1ccc(Cc2cnc(N)s2)o1`, with 40.4% (active); and `FC(F)(F)c1cccc(NC(=S)OC2CCC23CCC(c2ccccc2)CC3)c1` (stereo unspecified), with -5.1%.
As for `C[C@H]1[C@H](NC(=O)c2cccc(N(C)C)c2)CC[C@@]23CCCN2C(=O)CCC[C@@H]13`, the inhibition is -0.17%.
For `COc1ccc(-n2c(SCC(=O)Nc3ccccc3-c3ccccc3)nnc2-c2cccnc2)cc1`, the inhibition was -3.53%.
`COc1cccc(N2C(=O)CC(N3CCc4ccccc4C3)C2=O)c1` (stereo unspecified): the inhibition is 4.88%.
Regarding `O=C(NCCC1=CCCCC1)C1CCN(S(=O)(=O)c2ccc(Cl)s2)CC1`, the inhibition was 2.95%.
Then `COc1ccc(NC(=O)CSc2nc(SC)ns2)c(OC)c1`, with 36.5% (active).
Then `Cc1ccc(-n2c(SCC(=O)Nc3ccc(S(=O)(=O)Nc4nccs4)cc3)nnc2-c2cccnc2)cc1`, with -3.77%.
As to `C[C@@H](NC(=O)c1ccccc1OCC(=O)Nc1ccc(I)cc1)C(=O)N(C)Cc1ccccc1`, the inhibition was -0.05%.
As for `O=C1C=CC(=O)N1c1ccc(N2CCCCC2)cc1`, the inhibition was 90.5% (active).
In the case of `CCC(C)[C@@H](C(=O)OC)N(CCc1cn(Cc2ccccc2)nn1)S(=O)(=O)c1ccccc1Br` (stereo partly specified), the inhibition was 1.11%.
`O=C(NCCc1c[nH]c2ccccc12)OCc1cn(-c2c(F)cccc2F)nn1`: the inhibition was 0.52%.
Regarding `CSc1c(SCc2ccccc2)cnn(Cc2ccccc2)c1=O`, the inhibition was 42.6% (active).
Then `CC1(C)NC(=O)N(CC(=O)Nc2ccc(-c3ccccc3)cc2)C1=O`, with -1.42%.
For `COc1ccc(C(=O)C(C)OC(=O)c2cccc(S(=O)(=O)Nc3c(C)n(C)n(-c4ccccc4)c3=O)c2)cc1` (stereo unspecified), the inhibition is -2.91%.
Then `O=C(CCCCCN1C(=O)C2C3C=CC(C3)C2C1=O)Nc1ccccn1` (stereo unspecified), with -1.78%.
Turning to `CC(C)C(C#CC1CC1)N(Cc1ccc2c(c1)OCO2)C(N)=NC(=O)/C=C/c1cccc(C(F)(F)F)c1` (stereo unspecified), the inhibition was 1.58%.
Turning to `CC(C)(C)C1C/C(=C/c2ccco2)C(=O)/C(=C/c2ccco2)C1` (stereo unspecified), the inhibition was 24.6% (active).
Regarding `O=C(CSc1nc2ccccc2s1)N=Nc1c(O)[nH]c2ccccc12`, the inhibition is 2.56%.
Turning to `O=C(Nc1cccc(Cl)c1)c1cc(S(=O)(=O)N2CCCCC2)c[nH]1`, the inhibition was 3.07%.
For `Cc1ccc(S(=O)(=O)NC(=O)N2CCCC(C)(C)C2)cc1` the value was -1.8%; for `COc1ccc(NC(=O)CN(C)C(=O)c2cc(-c3ccc(C)o3)nc3ccccc23)cc1`, 26.9% (active).
For `COc1ccc(-c2cc(-c3nnc(SCc4ccc([N+](=O)[O-])cc4)n3N)[nH]n2)cc1` the value was -4.36%.
Take `Cc1ccc(CSCC(N)C(=O)O)cc1` (stereo unspecified): the inhibition was 0.39%.
As to `CN(C)S(=O)(=O)c1ccc(Cl)c(NC(=O)COC(=O)CC(NC(N)=O)c2ccc(Cl)cc2)c1` (stereo unspecified), the inhibition was -6.61%.
In the case of `COc1ccc(CCNC2=CC(=O)CC(C)(C)C2)cc1`, the inhibition is -4.15%.
For `CC(C)c1ccc(NC2CCCN(C(=O)c3ccncc3)C2)cc1` (stereo unspecified) the value was 5.83%; for `Cc1ccc(-c2ccc(/C=C(\C#N)C(N)=S)o2)c([N+](=O)[O-])c1`, 34.7% (active); for `O=C(COC(=O)Cn1[nH]c(=O)c2ccccc2c1=O)Nc1ncc(Cl)cc1Cl`, -0.63%.
Regarding `Nc1ccc2[nH]c(=S)sc2c1`, the inhibition was 28.3% (active).
For the molecule `COCCCNC(=O)CC1C[C@H](C(=O)N2CCCCC2)[C@@]2(CCc3ccccc3)c3[nH]c4ccccc4c3CCN2C1=O` (stereo partly specified), the inhibition was -2.68%.
For `COc1ccccc1-c1c(C#N)c(N)nc2c1CCC2` the value was -2.76%; for `COc1ccc(Nc2nc(-c3cccnc3)nc3ccccc23)cn1`, 25.2% (active).
Regarding `CCN(CC(=O)Nc1ccc(OC)cc1)C(=O)c1ccc(Cl)c(S(=O)(=O)N2CCCC2)c1`, the inhibition is -2.9%.
As for `O=C(CSc1nnc(-c2ccccc2)n1Cc1ccco1)Nc1ccccc1-c1ccccc1`, the inhibition is 12.6%.
`O=C(COC(=O)Cn1cnc2ccccc2c1=O)NCC12CC3CC(CC(C3)C1)C2`: the inhibition was -1.36%.
Then `N#CCC(=O)N/N=C/c1ccc(SCC(=O)Nc2ccccc2)o1`, with 4.99%.
In the case of `O=C(NC(Cc1c[nH]c2ccccc12)C(=O)O)/C(=C/c1ccco1)NC(=O)c1ccccc1` (stereo unspecified), the inhibition was 25.5% (active).
For the molecule `Cc1ccc(NC(=O)c2cc(C)nn2-c2ccccc2)c(C)c1`, the inhibition is -2.87%.
As to `O=C(CCC(=O)N1CCN(S(=O)(=O)c2ccccc2)CC1)NC1CCCc2ccccc21` (stereo unspecified), the inhibition was 2.87%.
For `O=C(NCc1cccnc1)c1cnc2ccccc2n1` the value was -0.09%; for `Clc1ccc(Nc2ccc3ccccc3n2)cc1`, -3.42%.
For `COc1ccc(Cl)cc1-c1cc(C(=O)Nc2cc(OC)c(OC)c(OC)c2)[nH]n1`, the inhibition was -1.28%.
Consider `O=C(CSc1nncs1)NC1CCCc2ccccc21` (stereo unspecified), for which the inhibition is 2.99%.
On to `CCC(c1nnnn1Cc1ccco1)N(Cc1cc2cc(OC)ccc2[nH]c1=O)C1CCCCC1` (stereo unspecified), for which the inhibition is 35.9% (active).
For `CCNC(=O)COc1cc(C)c(Br)c(C)c1` the value was -2.57%.
Regarding `COc1ccc(CSc2nnc(-c3cccc(C)c3)n2C)cc1`, the inhibition was 8.96%.
In the case of `Cc1cc(NC(=O)c2ccccc2C)no1`, the inhibition was -1.67%.
Then `Cc1cc2nc3c(=O)[nH]c(=O)nc-3n(C[C@H](O)[C@H](O)[C@H](O)CO)c2cc1C`, with 85.4% (active).
Turning to `Cc1ccc(C(=O)N(Cc2ccccn2)CC2CCCO2)cc1` (stereo unspecified), the inhibition was -2.09%.
Take `CCCCCN(C(=O)NC(=O)Nc1ccccc1OC)S(C)(=O)=O`: the inhibition is 5.33%.
On to `CCOc1ccc(C(=O)CCN2CCOCC2)cc1`, for which the inhibition was 21.4% (active).
Regarding `O=C(O)c1ccc(/C=C2\SC(=S)N(NC(=O)c3ccc(Br)cc3)C2=O)cc1`, the inhibition was 30.2% (active).
Then `COc1ccc(C(=O)OCC(=O)Nc2ccc3[nH]c(=O)[nH]c3c2)c(OC)c1OC`, with 3.04%.
For `C#CCNC(=O)C[C@H]1C[C@@]2(C(=O)OC)C(=C[C@H](C(C)C)O[C@@H]2C2CC2)N(Cc2ccco2)C1=O`, the inhibition was -1.6%.
On to `CCOC(=O)c1cc2c(ccn2C)n1CC(=O)N1CCC(C)CC1`, for which the inhibition was 1.01%.
Turning to `O=C(Nc1ccccc1)N1CCN(Cc2nc3ccccc3c(=O)[nH]2)CC1`, the inhibition was 2.82%.
Regarding `Cc1cccc(N2CCN(C(=O)/C=C/c3ccco3)CC2)c1C`, the inhibition is 29.9% (active).
Consider `COc1ccc(S[C@]2(C(=O)N(C)C)CC(=O)N(c3ccc(OC)cc3)[C@@H]2c2ccc(OC)cc2)cc1`, for which the inhibition is -1.57%.
Turning to `CCOc1ccc(CCNC(=O)COC(=O)C2CCN(c3ccc(C(F)(F)F)cn3)CC2)cc1OCC`, the inhibition was -0.97%.
Turning to `Cc1c(NC(=S)NCc2ccc(F)cc2)cccc1[N+](=O)[O-]`, the inhibition was 4.29%.
On to `CCCCSc1[nH]c(=O)c(C(=O)OCC)cc1C#N`, for which the inhibition is 5.58%.
In the case of `O=C(CNC(=O)c1ccccc1)OC(C(=O)Nc1cc([N+](=O)[O-])ccc1F)c1ccccc1` (stereo unspecified), the inhibition was -5.95%.
`O=C(CSc1ccccc1)Nc1cccc(S(=O)(=O)N2CCCCC2)c1`: the inhibition is -5.2%.
Take `CCOC(=O)C1(Cc2ccccc2)CCN(Cc2cn(C(C)=O)c3ccccc23)CC1`: the inhibition was 2.34%.
Regarding `CCC(C)c1ccc(NC(=S)N2CCCC2)cc1` (stereo unspecified), the inhibition was 2.33%.
Then `O=C(CSc1nnc(C2CC2)n1Cc1ccccc1)Nc1cccnc1Cl`, with 4.21%; and `CC(=O)N1CCCc2cc(S(=O)(=O)N3CCCC(C(=O)N4CCN(c5cccc(Cl)c5)CC4)C3)ccc21` (stereo unspecified), with -1.42%.
For `O=C(Oc1ccccc1C(=S)N1CCCCC1)c1cc([N+](=O)[O-])cc([N+](=O)[O-])c1` the value was 41.9% (active); for `Brc1ccc(/C=N/N2CCN(C3c4ccccc4-c4ccccc43)CC2)s1`, -0.5%.
With `COC(=O)[C@]12C[C@H](CC(=O)N3CCN(C(=O)C4CC4)CC3)C(=O)N(CCC3=CCCCC3)C1=C[C@H](C(C)C)O[C@@H]2C1CC1`, the inhibition is 1.61%.
